Experimental data taken from PubChem BioAssay (NCI).
Compounds without any hit were thinned out: in the full panel of roughly 83,000, 20% have a hit.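 Step 1: grow cells in 96-well plates. Step 2: add test compound at a single concentration. Step 3: incubate 48 h. Step 4: record percent growth.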 The source made the active and inactive calls. How the source made its calls: active means growth percent below 10; inactive means the rest.

Experiments:
Test in all cases: NCI-60 one-dose screen, 48 h (100 = growth as untreated, 0 = no growth, -100 = all killed)
Details in all cases: 10 µM unless noted
[1] = system: SR leukemia
[2] = system: RPMI-8226 leukemia
[3] = system: OVCAR-8 ovarian
[4] = system: OVCAR-5 ovarian
[5] = system: OVCAR-4 ovarian
[6] = system: SK-OV-3 ovarian
[7] = system: IGROV1 ovarian
[8] = system: OVCAR-3 ovarian
[9] = system: HS 578T breast
[10] = system: NCI/ADR-RES ovarian
[11] = system: BT-549 breast
[12] = system: MDA-MB-435 melanoma
[13] = system: SW-620 colon
[14] = system: MCF7 breast
[15] = system: HCT-116 colon
[16] = system: HCC-2998 colon
[17] = system: KM12 colon

Measured: growth

O=C(O)CNC(=O)CN1C(=O)c2ccccc2C1=O
inactive: [1] 102% | [2] 101% | [3] 94.4% | [4] 101% | [5] 115% | [6] 90.7% | [7] 107% | [8] 116% | [9] 113% | [10] 104% | [11] 89.5% | [12] 107% | [13] 105% | [14] 96.3% | [15] 89.3% | [16] 106% | [17] 115%

COC(=O)Nc1ccc(NC(=O)OC)cc1
inactive: [1] 105% | [2] 89.4% | [3] 94.6% | [4] 114% | [5] 112% | [6] 90.9% | [7] 120% | [8] 111% | [9] 102% | [10] 104% | [11] 84.6% | [12] 101% | [13] 104% | [14] 92.1% | [15] 83.9% | [16] 106% | [17] 111%

COc1cc(NCCN(CC(C)C)C2CCCC2)c2ncccc2c1
inactive: [1] 82.6% | [2] 99.2% | [3] 84.9% | [4] 96.4% | [5] 36.6% | [6] 97.7% | [7] 86.8% | [8] 83.1% | [9] 84.2% | [10] 86.6% | [11] 98.8% | [12] 111% | [13] 72.2% | [14] 42% | [15] 63.4% | [16] 87.5% | [17] 86.1%

COc1ccc(/C=C/c2n[nH]c3ccc(N4CCOC4=O)cc23)cc1
inactive: [3] 19.3% | [4] 14.1% | [5] 40% | [6] 25.2% | [10] 15.6% | [11] 16.1% | [12] 44.4% | [16] 31.5%
active: [1] 2.85% | [2] -14.9% | [7] 8.62% | [8] 4.56% | [9] 2.93% | [13] 1.51% | [14] 2.37% | [15] 8.08% | [17] 8.51%

Clc1ccc(N2N=C(c3cccc(Nc4ccncc4)c3)CC2c2ccc3c(c2)OCO3)cc1 (centres undefined)
inactive: [2] 44.1% | [3] 26.7% | [4] 73.9% | [5] 44.7% | [6] 54.8% | [7] 20.7% | [8] 23.5% | [9] 68.9% | [10] 31.2% | [11] 87.1% | [15] 18.4%
active: [1] 6.11% | [12] -77.6% | [13] -78.6% | [14] -17.4% | [16] 1.72% | [17] 2.3%

O=C(Nc1ccc(F)cc1)c1c(NC(=O)C(F)(F)F)sc2c1CCCCC2
inactive: [4] 22.7% | [7] 18.1% | [13] 11.6% | [16] 10.1%
active: [1] 2.35% | [2] -36.8% | [3] 8.06% | [5] 4.42% | [6] -16.8% | [8] 4.39% | [9] -6.84% | [10] 0.19% | [11] -2.41% | [12] 3.22% | [14] 3.61% | [15] 1.79% | [17] 2.08%

Cc1c2c(cc[n+]1Cc1ccc(F)cc1)c1ccc(OCc3cccc(F)c3)cc1n2Cc1cccc(F)c1
active: [1] -48.7% | [2] -33% | [3] -81.6% | [4] 4.86% | [5] -80.8% | [6] 2.43% | [7] -67.4% | [8] -98.5% | [9] -40.9% | [11] -88.3% | [12] -91.8% | [13] -87.6% | [14] -76.7% | [15] -92.1% | [16] -92.5% | [17] -98.8%
inactive: [10] 85%

COc1cc(C2CC(c3cccc(Nc4ccncc4)c3)=NN2c2cc(Cl)cc(Cl)c2)cc(OC)c1OC (centres undefined)
active: [1] 0.528% | [2] -13.7% | [3] -8.55% | [5] 6.43% | [7] -2.86% | [8] 3.71% | [9] 0.285% | [12] -85% | [13] -62.6% | [14] -50.7% | [16] -60.4% | [17] -75.7%
inactive: [4] 65.1% | [6] 76.2% | [10] 51.4% | [11] 104% | [15] 87.3%

COc1ccccc1/C=C1\Oc2cc(OCCCN3CCCC3)ccc2C1=O
inactive: [1] 46.9% | [2] 107% | [3] 93.7% | [4] 84.2% | [5] 89% | [6] 108% | [7] 92.3% | [8] 94.8% | [9] 83.7% | [10] 84.6% | [11] 94.8% | [12] 91.4% | [13] 73% | [14] 80% | [15] 50.9% | [16] 102% | [17] 98.3%

O=C(/C=C\c1ccc(OCCCCCC[P+](c2ccccc2)(c2ccccc2)c2ccccc2)cc1)c1ccc2c(c1)OCCO2
inactive: [4] 13.9% | [10] 78.1% | [16] 32.5%
active: [1] -18.9% | [2] -41.7% | [3] 1.04% | [5] -3.06% | [6] -23.8% | [7] 5.29% | [8] -27% | [9] 7.53% | [11] -16.9% | [12] -29.8% | [13] -41.4% | [14] 5.09% | [15] -73.1% | [17] -76.4%

CCc1nc(C)cn1C(=O)OCc1nc2nc(Cl)nc(N3CCOCC3)c2[nH]1
active: [1] -16.1% | [2] -33.1% | [3] -13.7% | [4] -48.9% | [5] -33.9% | [7] -48.1% | [8] -80.9% | [9] -6.6% | [10] 2.83% | [11] -18.8% | [12] -73.6% | [13] -47.9% | [14] -22.4% | [15] -71.5%
inactive: [6] 70% | [16] 26.5% | [17] 20.8%

COc1cccc2cc(-c3cc4ccccc4[nH]3)/c(=N/C(=S)Nc3ccc(C)cc3)oc12
inactive: [1] 123% | [2] 114% | [3] 54% | [4] 89.4% | [5] 34.6% | [6] 64.7% | [7] 58.2% | [8] 81.2% | [9] 14.1% | [10] 50.8% | [11] 89.6% | [12] 85.1% | [13] 78% | [14] 74% | [15] 49.3% | [16] 99.9% | [17] 70.9%

CCN(CC)S(=O)(=O)c1cccc([N+](=O)[O-])c1
inactive: [1] 103% | [2] 93.2% | [3] 85.7% | [4] 109% | [5] 95.4% | [6] 86.9% | [7] 107% | [8] 108% | [9] 97.9% | [10] 103% | [11] 79.1% | [12] 99% | [13] 100% | [14] 103% | [15] 80.7% | [16] 101% | [17] 108%

COc1cc(/C=C/C(=O)c2c(C)oc3nc[nH]c(=O)c23)ccc1O
inactive: [1] 126% | [2] 122% | [3] 103% | [4] 96.5% | [5] 101% | [6] 103% | [7] 100% | [8] 108% | [9] 93% | [10] 101% | [11] 100% | [12] 102% | [13] 100% | [14] 90.2% | [15] 102% | [16] 100% | [17] 103%

CN(C)Cc1c(-c2ccccc2)[nH]c2ccccc12
inactive: [1] 95.6% | [2] 85.7% | [3] 102% | [4] 96.1% | [5] 117% | [6] 81.7% | [7] 110% | [8] 103% | [9] 100% | [10] 98.2% | [11] 75.3% | [12] 105% | [13] 99.6% | [14] 81.8% | [15] 67.9% | [16] 98.2% | [17] 96.7%

COc1ccc(Nn2c(SCC(=O)Nc3nc(-c4ccc(Cl)cc4)cs3)nc(C)c2C)cc1
inactive: [1] 40.3% | [2] 35.7% | [3] 43.9% | [4] 111% | [5] 37% | [6] 77.8% | [7] 70.9% | [8] 60.7% | [9] 86.1% | [10] 23.1% | [11] 53.3% | [12] 50.4% | [13] 75.2% | [14] 20.8% | [15] 27.8% | [16] 54.2% | [17] 43.1%

CC(=O)NCCCS(=O)(=O)O
inactive: [1] 101% | [2] 113% | [3] 104% | [4] 100% | [5] 107% | [6] 103% | [7] 108% | [8] 108% | [9] 83.4% | [10] 101% | [11] 110% | [12] 99.9% | [13] 90.9% | [14] 101% | [15] 98.5% | [16] 102% | [17] 102%
